# Where a name gives a salt, the structure may show the parent alone.
# Tests used:
# RIVA [1] = experiment: growth inhibition by drug plus 177Lu-lilotomab satetraxetan (1 - RLU/untreated control) (fraction); higher = stronger inhibition; details: 177Lu-lilotomab satetraxetan 0.5 ug/ml
# How it was run: (§1)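 Compound doses on the pre-printed Selleck Cambridge Cancer Compound library plates were 10/100 nM for RIVA cells and 10/1,000 nM for U-2932 cells, seeded at 3,000 cells/well. Before seeding, cells were washed after 18 h with or without a radiolabelled anti-CD37 antibody conjugate (~600 MBq/mg; 0.5 µg/ml RIVA, 1 µg/ml U-2932). Growth inhibition was derived from RealTime-Glo luminescence relative to untreated no-drug control wells. Readings were taken daily starting on day 3, each after 1 h at 37°C, and each well's RLU was divided by the mean of 48 such wells per plate and subtracted from 1.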
# U-2932 [2] = experiment: growth inhibition by drug alone (1 - RLU/untreated control) (fraction); higher = stronger inhibition; details: 177Lu-lilotomab satetraxetan 0 ug/ml
# How it was run: as §1
# RIVA [3] = experiment: as above; details: 177Lu-lilotomab satetraxetan 0 ug/ml
# How it was run: as §1
# U-2932 [4] = experiment: growth inhibition by drug plus 177Lu-lilotomab satetraxetan (1 - RLU/untreated control) (fraction); higher = stronger inhibition; details: 177Lu-lilotomab satetraxetan 1 ug/ml
# How it was run: as §1
Structure (SMILES),"growth inhibition by drug plus 177Lu-lilotomab satetraxetan (RIVA [1]; 100 nM, time (day): 5)","growth inhibition by drug plus 177Lu-lilotomab satetraxetan (RIVA [1]; 100 nM, time (day): 6)","growth inhibition by drug alone (U-2932 [2]; 10 nM, time (day): 3)","growth inhibition by drug alone (U-2932 [2]; 10 nM, time (day): 4)","growth inhibition by drug alone (U-2932 [2]; 10 nM, time (day): 5)","growth inhibition by drug alone (U-2932 [2]; 10 nM, time (day): 6)","growth inhibition by drug alone (U-2932 [2]; 1000 nM, time (day): 3)","growth inhibition by drug alone (U-2932 [2]; 1000 nM, time (day): 4)","growth inhibition by drug alone (U-2932 [2]; 1000 nM, time (day): 5)","growth inhibition by drug alone (U-2932 [2]; 1000 nM, time (day): 6)","growth inhibition by drug alone (RIVA [3]; 10 nM, time (day): 3)","growth inhibition by drug alone (RIVA [3]; 10 nM, time (day): 4)","growth inhibition by drug alone (RIVA [3]; 10 nM, time (day): 5)","growth inhibition by drug alone (RIVA [3]; 10 nM, time (day): 6)","growth inhibition by drug alone (RIVA [3]; 100 nM, time (day): 3)","growth inhibition by drug alone (RIVA [3]; 100 nM, time (day): 4)","growth inhibition by drug alone (RIVA [3]; 100 nM, time (day): 5)","growth inhibition by drug alone (RIVA [3]; 100 nM, time (day): 6)","growth inhibition by drug plus 177Lu-lilotomab satetraxetan (U-2932 [4]; 10 nM, time (day): 3)","growth inhibition by drug plus 177Lu-lilotomab satetraxetan (U-2932 [4]; 10 nM, time (day): 4)","growth inhibition by drug plus 177Lu-lilotomab satetraxetan (U-2932 [4]; 10 nM, time (day): 5)","growth inhibition by drug plus 177Lu-lilotomab satetraxetan (U-2932 [4]; 10 nM, time (day): 6)","growth inhibition by drug plus 177Lu-lilotomab satetraxetan (U-2932 [4]; 1000 nM, time (day): 3)","growth inhibition by drug plus 177Lu-lilotomab satetraxetan (U-2932 [4]; 1000 nM, time (day): 4)","growth inhibition by drug plus 177Lu-lilotomab satetraxetan (U-2932 [4]; 1000 nM, time (day): 5)","growth inhibition by drug plus 177Lu-lilotomab satetraxetan (U-2932 [4]; 1000 nM, time (day): 6)","growth inhibition by drug plus 177Lu-lilotomab satetraxetan (RIVA [1]; 10 nM, time (day): 3)","growth inhibition by drug plus 177Lu-lilotomab satetraxetan (RIVA [1]; 10 nM, time (day): 4)","growth inhibition by drug plus 177Lu-lilotomab satetraxetan (RIVA [1]; 10 nM, time (day): 5)","growth inhibition by drug plus 177Lu-lilotomab satetraxetan (RIVA [1]; 10 nM, time (day): 6)","growth inhibition by drug plus 177Lu-lilotomab satetraxetan (RIVA [1]; 100 nM, time (day): 3)","growth inhibition by drug plus 177Lu-lilotomab satetraxetan (RIVA [1]; 100 nM, time (day): 4)"
COC1=CC(c2cc3ccccc3[nH]2)=N/C1=C\c1[nH]c(C)cc1C [Obatoclax mesylate (GX15-070)],0.412,0.435,,,,,,,,,,,,,,,,,,,,,,,,,,,,,,
CC(C)OC(=O)C1=CN(C(=O)c2ccc(F)c(F)c2)CC(C)(C)c2c1[nH]c1ccccc21,0.608,0.597,0.0404,-0.0052,-0.0866,-0.191,-0.0177,-0.00403,-0.0481,-0.039,0.0268,0.00242,0.00693,-0.0298,-0.161,-0.106,-0.145,-0.234,0.0558,0.102,0.14,0.204,0.038,0.085,0.0862,0.162,0.587,0.594,0.614,0.598,0.546,0.595
O=C(NCCS(=O)(=O)c1ccc(C(F)(F)F)cn1)c1ccc(Cl)cc1,0.517,0.521,-0.00204,-0.0169,-0.0367,-0.101,0.00453,0.00465,-0.0415,0.00213,-0.0219,-0.049,-0.0699,-0.142,-0.409,-0.334,-0.354,-0.458,-0.0322,0.0392,0.0668,0.0664,-0.0112,0.0515,0.0729,0.179,0.548,0.553,0.579,0.579,0.416,0.503
CO[C@@H](C(=O)N1Cc2[nH]nc(NC(=O)c3ccc(N4CCN(C)CC4)cc3)c2C1)c1ccccc1,0.685,0.776,0.0385,-0.0423,-0.0829,-0.0542,0.206,0.258,0.259,0.368,-0.0286,-0.0311,-0.0917,-0.234,0.138,0.0638,0.148,0.29,0.00406,0.0748,0.116,0.142,0.398,0.469,0.53,0.634,0.555,0.594,0.603,0.604,0.514,0.615
CCc1cncnc1N1CCN(Cc2nc3ccc(C(F)(F)F)cc3[nH]2)CC1,0.542,0.514,0.0983,0.0884,-0.0751,-0.108,0.0626,0.102,0.0246,-0.253,0.00505,-0.0231,-0.0829,-0.347,-0.0601,-0.0865,-0.0867,-0.192,0.00491,0.0254,0.0426,0.0627,-0.00879,0.086,0.0686,0.0567,0.505,0.583,0.59,0.587,0.49,0.55
CS(=O)(=O)c1ccc(C(=O)Nc2ccc(Cl)c(-c3ccccn3)c2)c(Cl)c1 [Vismodegib (GDC-0449)],0.591,0.608,0.11,0.072,-0.091,-0.101,0.0775,0.075,0.0248,0.00134,0.089,0.121,0.101,-0.0572,-0.253,-0.16,-0.186,-0.299,0.055,0.116,0.202,0.219,0.117,0.138,0.194,0.297,0.631,0.647,0.682,0.672,0.538,0.568
N#Cc1ccc(NC(=O)Nc2ccccc2Br)c2n[nH]nc12,0.544,0.542,0.122,0.0624,-0.115,-0.0627,0.0674,0.0714,-0.0804,-0.0945,-0.0525,0.00855,-0.101,-0.43,-0.383,-0.198,-0.264,-0.513,0.0243,0.065,0.134,0.142,0.0797,0.0995,0.138,0.218,0.534,0.601,0.605,0.619,0.463,0.528
CS(=O)(=O)CCNCc1ccc(-c2ccc3ncnc(Nc4ccc(OCc5cccc(F)c5)c(Cl)c4)c3c2)o1 [Lapatinib Ditosylate (Tykerb)],0.487,0.486,0.0817,0.081,0.00227,-0.0646,0.0164,0.0506,-0.0238,-0.169,-0.0232,0.00959,-0.0719,-0.295,-0.283,-0.179,-0.183,-0.291,0.108,0.154,0.199,0.225,0.0709,0.127,0.153,0.277,0.649,0.657,0.672,0.674,0.379,0.475

# From the supplement of paper PMC6897291
